# Bioassay records (PubChem)
# In the library only some 12% were active in any assay of this set; here they are far more common.
# Pf growth 96h: inhibits malaria parasite growth, 96 h | P. falciparum luciferase reporter growth, 96 h | Potency, µM (highest dose often 28.7 µM), hits mostly inhibitors | 320,000 tested, 6.9% active
#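 Two-generation exposure (96 h) targets delayed-death phenotype. Reporter parasites carrying integrated firefly luciferase, in red cells at 2% hematocrit and 0.05% parasitemia final, kept at 37 C, 5% CO2; luminescence loss indicates inhibition.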
# SARS PLpro yeast: SARS-CoV PLP inhibition in yeast. S. cerevisiae expressing SARS-CoV PLpro, growth rescue. Potency, µM (series often up to 32.9 µM), actives largely listed as activators. 330,000 tested, 0.19% active. AID 485353; calls by dose curve; note: nearly all actives have a fitted effect of over 55% in size
# Pf growth 48h: inhibits P. falciparum growth in the first generation, 48 h; 310,000 tested, 5.9% active; Potency, µM (series often up to 28.7 µM), usual class: inhibitors; P. falciparum luciferase growth in erythrocytes, 48 h
#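 Luminescence readout; reporter = integrated firefly luciferase in P. falciparum. RBC culture at 2% hematocrit, 0.1% parasitemia final, 37 C/5% CO2; decreased signal taken as growth inhibition.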
# Sm TGR inh: inhibitors of Schistosoma mansoni thioredoxin glutathione reductase; Potency, µM (doses to about 114 µM), most hits filed as inhibitors; Q962Y6; 360,000 tested, 3% active; purified TGR, DTNB reduction, TNB absorbance 405 nm; note: nearly all actives have a fitted effect of over 60% in size
#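 First, TGR (20 nM dispensed) and NADPH were mixed with compound. Second, a 15 min room-temperature incubation followed. Third, further NADPH and then DTNB were added to start the reaction. Finally, TNB absorbance was monitored kinetically.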
# A number is an active result; - = inactive; ? = inconclusive; . = no result shown; [ ] = another dose, or the depositor's remark. Unless noted, calls come from the whole dose curve; as a rule, active = well fitted curve in the direction sought with a large enough effect; inconclusive = small, poorly fitted or top-dose-only effect, or another doubt; inactive = no such curve, though single readings can be large; an effect the other way counts as inactive or inconclusive.
SMILES,Pf growth 96h,SARS PLpro yeast,Pf growth 48h,Sm TGR inh
NC(=O)C1CCCN(C(=O)c2ccc(NC(=O)c3cccs3)cc2)C1 (stereo unspecified),?,-,-,-
Cc1cc2c(c(=O)n1Cc1ccccc1)C1O[C@](c3ccsc3)(Cc3cc(C#N)ccc31)O2,-[5.75 µM],-[6.58 µM],1.69µM,-[22.9 µM]
COCCOC(=O)C1=C(C)NC(SCC(=O)NC(C)(C)C)=C(C#N)C1c1ccco1 (stereo unspecified),.,?,?,-
COc1ccc(-c2nnc3sc(CCN4C(=O)c5ccccc5C4=O)nn23)cc1,?,-,5.22µM,-
COc1cccc(C(NC(=O)c2ccccc2F)NC(=O)c2ccccc2F)c1,?,-,13µM,-
CCN1CCN(C(c2ccccc2F)c2c(O)cc(C)n(CCOC)c2=O)CC1 (stereo unspecified),.,.,.,7.94µM
O=C(c1ccc2ccccc2n1)N1CCN(c2ccccc2O)CC1,13µM,-,?,-
C/C=C/C=C/C(=O)Nc1nccs1,?,-,-,35µM
COc1cc(OC)c(CN2CCc3c([nH]c4ccccc34)C2)cc1Br,-,-,-,35.5µM
O=C(Nc1cnn(Cc2ccc(Cl)cc2Cl)c1)c1noc2c1CCc1ccccc1-2,.,.,.,-
COc1cccc(CN2CCNC(=O)C2CC(=O)NCC2CCOCC2)c1 (stereo unspecified),?,-,-,35µM
O=C1CN(C(=O)COc2ccccc2)C(c2ccc(F)cc2)c2cc(Br)ccc2N1 (stereo unspecified),.,.,.,-
O=C(c1ccco1)N1CCN(c2ncccn2)CC1,-,-,.,-
Cc1c(C(=O)NCCc2ccc(Cl)cc2)sc2nc3n(c(=O)c12)CCC3,-,?,-,-
O=C(COC(=O)/C=C/c1ccc(F)cc1)NC1CCS(=O)(=O)C1 (stereo unspecified),-,-,?,-
O=C(/C=C/c1ccco1)Nc1ccccc1N1CCCC1,?,-,-[5.75 µM],40µM
O=C(N/N=C/C=C/c1ccccc1)c1ccccn1,-,-,-,-
O=C(Cn1c(SCc2cccc(F)c2)nc2cccnc21)Nc1ccc(F)c(Cl)c1,.,.,.,-
Cn1c(SCC(=O)N/N=C/C=C/c2ccccc2[N+](=O)[O-])nc2ccccc21,-,-,-,-
COc1ccc(O)c(/C=C2/SC(=S)N(Cc3ccccc3)C2=O)c1,-,-,?,?
COc1ccc(-n2nnnc2SCC(=O)NCc2ccco2)cc1OC,-,-,-,-
COc1ccc(C2CC(C(F)(F)F)n3nc(C(=O)O)c(Cl)c3N2)cc1OC (stereo unspecified),-,-,.,-[11.4 µM]
CCN(Cc1nc(-c2cccc(C)c2)no1)S(=O)(=O)c1ccc(C)cc1,.,.,.,-
Cc1ccc(CN(C(=O)c2ccccc2)c2ccccn2)o1,.,.,.,-
CCOC(=O)c1sc(NC(=O)CSc2nc3c(c(=O)n2-c2ccc(F)cc2)SCC3)c(C(=O)OCC)c1C,2.94µM,-,2.62µM,-
SMILES,Pf growth 96h,SARS PLpro yeast,Pf growth 48h,Sm TGR inh
CC(Oc1ccccc1)C(=O)Nc1nc2ccc(S(N)(=O)=O)cc2s1 (stereo unspecified),.,.,.,-
CCOc1ccc2oc(=O)cc(CN3CCN(C(=O)c4cccc(F)c4)CC3)c2c1,.,.,.,-
CCOc1ccc(/C=C/C2=Cc3c(sc(NC(=O)CSc4n[nH]c(N)n4)c3C#N)C(C)(C)C2)cc1,8.28µM,-,10.4µM,?
O=C(O)c1ccc(S(=O)(=O)N2CCC(c3nc(-c4ccccc4Cl)no3)CC2)cc1,9.28µM,-,-,-
O=C(N/N=C/C=C\c1ccco1)c1cccnc1,-,-,-,25µM
Cc1ccsc1C(=O)OCC(=O)c1cc(C)n(C)c1C,.,-,.,.
O=C(NCC1CCCCC1)c1ccc(F)cc1Cl,?,-,-,?
CCOc1ccc(C(=O)c2ccncc2)cc1,.,-,-,-
Cc1ccc(/C=N/NC(=O)c2cc3c(s2)CCCC3)o1,?,-,8.3µM,-
O=c1c2ccccc2nc(CN2CCCCCC2)n1-c1ccc(F)cc1,.,-,?,?
COc1ccc(O[C@H]2C=C[C@@H](c3ccccc3)O[C@@H]2COC(=O)CC/C(C)=N/O[C@@H](C)c2cc(-c3c(C)cc(C)cc3C)no2)cc1,2.9µM,-,?,-
CC[C@@]12C(=O)N(c3cccc(C)c3)C(=O)N1[C@H](c1ccc(Br)cc1)[C@@H]1C(=O)N(C(C)(C)C)C(=O)[C@@H]12,2.33µM,-,3.29µM,-
CCOC(=O)CNC(=S)N(Cc1ccccc1F)C1CCCCC1,-,-,?,-
COc1cc(OC)cc(N(C(=O)c2ccco2)C(C(=O)NC2CCCC2)c2ccc(N(C)C)cc2)c1 (stereo unspecified),?,-,12µM,-
Cc1ccc(Cl)cc1NC(=O)c1cc(CN2CCCC2)on1,.,.,.,-
CC[C@@]12C(=O)N(c3cccc(Cl)c3)C(=O)N1[C@H](c1ccc(Br)cc1)[C@@H]1C(=O)N(C(C)(C)C)C(=O)[C@@H]12,?,-,9.28µM,-
O=C(C1CCCC1)N1CCC(CC2CC(c3cccc(Br)c3)=NO2)(C(=O)NCC2CCCCC2)CC1 (stereo unspecified),?,-,?,-
COc1ccccc1NS(=O)(=O)c1cc([N+](=O)[O-])ccc1N/N=C/c1sc(N2CCOCC2)nc1-c1ccccc1,?,-,3.29µM,-
CCN(Cc1ccccc1)C(c1cc2cc(C)ccc2[nH]c1=O)c1nnnn1CCOC (stereo unspecified),11.7µM,-,?,-
CCOC(=O)c1nnn(CC(=O)Nc2cc(C)cc(C)c2)c1C(=O)OCC,.,.,.,-
CN(C)C(=O)CN1CCN(Cc2cn(C)nc2-c2ccc3c(c2)OCCO3)CC1,10µM,-,-,-
Cn1nnnc1SCC(=O)N1N=C(c2ccc(Cl)cc2)CC1c1ccco1 (stereo unspecified),.,-,.,.
COc1ccc(S(=O)(=O)N2CCN(CC(=O)c3ccc(O)c(O)c3)CC2)cc1,15µM,-,-,20µM
CN1CCN(S(=O)(=O)c2ccc(NC(=O)c3cccs3)cc2)CC1,-,.,-,-
CC(=O)c1ccc(NC(=O)CSc2cn(CC(=O)N3CCCCC3)c3ccccc23)cc1,.,.,.,-
COc1cccc(CN2CCN(Cc3cc(OC)c(OC)c(OC)c3)CC2)c1OC,-,-,-,-
COc1ccc(C2c3ccc(O)cc3Oc3ncn4nc(-c5ccccn5)nc4c32)cc1 (stereo unspecified),?,-,?,-
